Each structure is given as a SMILES string. Where a name gives a salt, the structure may show the parent alone.

The experiment deals with Staphylococcus aureus MW2 delta-mecA (mecA-). In words: normalized GFP fluorescence (growth of mecA- strain) (fraction of control range); higher = more growth of mecA- strain. The conditions noted are these: compound concentration: 150 uM; cefoxitin: subinhibitory; fluorescent label: GFP. Put shortly:
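Compound at 150 μM (1.5% DMSO) in 1536-well plates received 5 µL/well of pre-induced S. aureus MW2 cells mixed 1:1, gene-carrying with DsRed and gene-deleted with GFP, in LB with a daily-set subinhibitory antibiotic dose, single replicate. After 20 h unshaken at 37 °C, 90% humidity, DsRed (540/590) and GFP (485/520) were measured and scaled per plate between single-strain control medians. Plates with high untreated ratios and rows with DsRed/GFP >10 were excluded.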
`C#C[C@]1(OC(C)=O)CC[C@H]2[C@@H]3CCC4=C[C@@H](OC(C)=O)CC[C@@H]4[C@H]3CC[C@@]21C`: the “normalized GFP fluorescence” value is 0.192.

On to `COc1cc2/c(=N/c3ccc(Br)cc3F)nc[nH]c2cc1OCC1CCN(C)CC1` [Vandetanib (Zactima)], for which the “normalized GFP fluorescence” value is 0.22. Then `CCCc1nc(C(C)(C)O)c(C(=O)OCc2oc(=O)oc2C)n1Cc1ccc(-c2ccccc2-c2nnn[nH]2)cc1`, with 0.0265. Then `CCCCC(=O)N(Cc1ccc(-c2ccccc2-c2nnn[nH]2)cc1)[C@H](C(=O)O)C(C)C`, with 0.105; and `CCOC(=O)[C@H](CCc1ccccc1)N[C@@H](C)C(=O)N1[C@H](C(=O)O)C[C@@H]2CCC[C@@H]21`, with 0.338; and `CCOc1ccc(NC(C)=O)cc1`, with 0.419. Regarding `CC(C(=O)O)c1ccc(N2Cc3ccccc3C2=O)cc1` (centres undefined), the “normalized GFP fluorescence” value came out at 0.227. The same measure for `CC(=O)CC(c1ccccc1)c1c(O)c2ccccc2oc1=O` (centres undefined): 0.718; for `CCCSc1nc(N[C@@H]2C[C@H]2c2ccc(F)c(F)c2)c2nnn([C@@H]3C[C@H](OCCO)[C@@H](O)[C@H]3O)c2n1` [Ticagrelor]: -0.0296.

With `NC[C@@H]1O[C@H](O[C@H]2[C@@H](O)[C@H](O[C@@H]3[C@@H](O)[C@H](N)C[C@H](N)[C@H]3O[C@H]3O[C@H](CO)[C@@H](O)[C@H](O)[C@H]3N)O[C@@H]2CO)[C@H](N)[C@@H](O)[C@@H]1O`, the “normalized GFP fluorescence” value amounted to 0.422. For the molecule `CCc1cccc2c3c([nH]c12)C(CC)(CC(=O)O)OCC3` (centres undefined), the “normalized GFP fluorescence” value was 0.0954. Consider `COc1cc2c(Oc3ccc4[nH]c(C)cc4c3F)ncnc2cc1OCCCN1CCCC1` [Cediranib (AZD2171)], for which the “normalized GFP fluorescence” value is -0.00111. As for `C[C@H](NCc1ccc(OCc2cccc(F)c2)cc1)C(N)=O`, the “normalized GFP fluorescence” value was 0.957. The same measure for `CCCCc1nc(Cl)c(CO)n1Cc1ccc(-c2ccccc2-c2nnn[nH]2)cc1`: 0.297; for `N=C(N)NC(=N)NCCc1ccccc1`: 0.435; for `CN(C)CCN(Cc1cccs1)c1ccccn1`: 0.185. Then `CC(C)N1CCN(c2ccc(OCC3COC(Cn4cncn4)(c4ccc(Cl)cc4Cl)O3)cc2)CC1` (centres undefined), with 0.199; and `CCC(=O)OCC(=O)[C@@]1(OC(=O)CC)[C@@H](C)C[C@H]2[C@@H]3CCC4=CC(=O)C=C[C@]4(C)[C@@]3(Cl)[C@@H](O)C[C@@]21C`, with 0.322. Then `Cc1ccccc1C(OCCN(C)C)c1ccccc1` (centres undefined), with 0.779; and `CC1=C(/C=C/C(C)=C/C=C/C(C)=C/CO)C(C)(C)CCC1`, with 0.232; and `O=C(CCCN1CCC(O)(c2ccc(Br)cc2)CC1)c1ccc(F)cc1`, with 0.243. For `CC(O)C(=O)O.N` (centres undefined), the “normalized GFP fluorescence” value is 0.217. The same measure for `CN(C/C=C/C#CC(C)(C)C)Cc1cccc2ccccc12` [Terbinafine hydrochloride (Lamisil)]: 0.111. For the molecule `CNC(=O)CN(CCN(CCN(CC(=O)O)CC(=O)NC)CC(=O)O)CC(=O)O.O.[Gd]` [Gadodiamide (Omniscan)], the “normalized GFP fluorescence” value came out at 0.443. In the case of `Clc1ccc(C(c2ccccc2Cl)C(Cl)Cl)cc1` (centres undefined), the “normalized GFP fluorescence” value was 0.148.

Regarding `CCN[C@H]1C[C@H](C)S(=O)(=O)c2sc(S(N)(=O)=O)cc21` [Dorzolamide HCL], the “normalized GFP fluorescence” value is 0.422. The same measure for `CCC(=O)O[C@@H](O[P@](=O)(CCCCc1ccccc1)CC(=O)N1C[C@H](C2CCCCC2)C[C@H]1C(=O)O)C(C)C` [Fosinopril sodium (Monopril)]: 0.0781; for `CCCNS(=O)(=O)Nc1ncnc(OCCOc2ncc(Br)cn2)c1-c1ccc(Br)cc1` [Macitentan]: 0.0399. As for `CC(=O)O[C@H]1C(=O)[C@@]2(C)[C@H]([C@H](OC(=O)c3ccccc3)[C@]3(O)C[C@H](OC(=O)[C@H](O)[C@@H](NC(=O)c4ccccc4)c4ccccc4)C(C)=C1C3(C)C)[C@]1(OC(C)=O)CO[C@@H]1C[C@@H]2O` [Paclitaxel (Taxol)], the “normalized GFP fluorescence” value stood at 0.188. For `CC#CCn1c(N2CCC[C@@H](N)C2)nc2c1c(=O)n(Cc1nc(C)c3ccccc3n1)c(=O)n2C`, the “normalized GFP fluorescence” value turned out to be 0.315.

For `CCN(CC)CCNC(=O)c1ccc(N)cc1`, the “normalized GFP fluorescence” value turned out to be 0.328. With `CCS(=O)(=O)CCn1c([N+](=O)[O-])cnc1C`, the “normalized GFP fluorescence” value turned out to be 0.603. Then `CCCN(CCC)C(=O)C(CCC(=O)O)NC(=O)c1ccccc1` (centres undefined), with 0.792; and `CN(C)[C@@H](CCOc1cccc2ccccc12)c1ccccc1` [Dapoxetine hydrochloride (Priligy)], with -0.00645. The same measure for `NS(=O)(=O)Cc1noc2ccccc12` [Zonisamide]: 0.595; for `Nc1ccc(S(=O)(=O)Nc2ncccn2)cc1`: 0.475; for `Cc1ccc(S(=O)(=O)NC(=O)NN2CCCCCC2)cc1`: 0.372.

As to `O=P(O)(O)C(O)(Cn1ccnc1)P(=O)(O)O` [Zoledronic Acid (Zoledronate)], the “normalized GFP fluorescence” value was 0.313. On to `CCOC(=O)OC(C)OC(=O)[C@@H]1N2C(=O)[C@@H](NC(=O)[C@H](N)c3ccccc3)[C@H]2SC1(C)C` (some centres undefined), for which the “normalized GFP fluorescence” value amounted to 0.00819.

The values above are taken from the supplement of paper PMC7695840.
